High-throughput results deposited in PubChem BioAssay by Sanford-Burnham Center for Chemical Genomics.
A selection: hits, their analogues and other compounds. The true share with any hit is near 28%.
PTK2B oligo ant = antagonists of human Pyk2 oligomerization | Q293 cells, Pyk2 FERM NanoBiT luminescence; stronger effect = lower value | z-score (the deposit names both 25 µM and 10 µM) | 99,000 compounds, 0.83% hits | AID 1347419;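 active = Z-score of -3 or lower, scaled per plate to the spread of control and sample wells; inactive = z-score above -3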;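 note: negative z-score means lost luminescence so less FERM oligomerization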
CYP2C9 inh = inhibitors of human CYP2C9. P11712. CYP2C9 Supersomes, luciferin-H conversion, luminescence. inhibition, % at 5 µM. 96,000 compounds, 20% hits. AID 777;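 active = blocking of liver enzyme CYP2C9 beyond about 50% at 5 µM, limit read from the data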
CYP2C19 act = activators of human cytochrome P450 2C19. P33261. recombinant CYP2C19, luciferin-H EGE luminescence; stronger effect = higher value; 0 = fully inhibited enzyme, 1 = untreated enzyme. activation factor at 5 µM. 96,000 tested, under 10 active. AID 1025;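 active = activation factor of at least 2 at 5 µM in the primary screen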;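 note: 0 = wells with 2.5 mM tranylcypromine and 1 = vehicle-only wells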
Target sequence (P33261 whole entry, looked up): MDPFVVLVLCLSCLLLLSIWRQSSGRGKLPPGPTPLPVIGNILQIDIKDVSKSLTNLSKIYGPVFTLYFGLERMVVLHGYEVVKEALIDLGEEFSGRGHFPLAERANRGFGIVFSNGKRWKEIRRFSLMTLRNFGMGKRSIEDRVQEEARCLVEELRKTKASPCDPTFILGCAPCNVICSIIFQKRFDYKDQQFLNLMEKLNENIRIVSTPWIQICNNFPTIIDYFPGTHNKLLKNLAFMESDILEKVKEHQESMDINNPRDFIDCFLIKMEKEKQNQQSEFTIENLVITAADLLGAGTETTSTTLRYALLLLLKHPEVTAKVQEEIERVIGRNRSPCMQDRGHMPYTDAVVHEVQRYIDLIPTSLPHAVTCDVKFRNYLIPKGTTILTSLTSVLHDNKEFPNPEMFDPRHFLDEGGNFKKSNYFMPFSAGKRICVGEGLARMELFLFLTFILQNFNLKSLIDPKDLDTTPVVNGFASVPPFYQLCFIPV
CYP2C9 act = CYP2C9 (human) activation; activation factor at 5 µM; recombinant CYP2C9, luciferin-H conversion, luminescence; stronger effect = higher value; factor 1 = untreated enzyme, 0 = blocked; 96,000 compounds, 1.4% hits;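 active = activation factor of 2 or more for CYP2C9 at a 5 µM dose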;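 note: 0 = sulfaphenazole-blocked wells and 1 = vehicle-only wells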
CYP2C19 inh = inhibitors of human CYP2C19; CYP2C19 Supersomes, luciferin-H EGE luminescence, 30 min; inhibition, % at 5 µM; 96,000 compounds, 21% hits; AID 778;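 active = CYP2C19 inhibition above a set limit at 5 µM in the primary screen, cut at about 50% in these data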;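 note: plate controls were negative control wells for no effect and 2.5 mM tranylcypromine positive control for full effect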
An asterisk follows results filed as active.

Screening O=C(CSc1nc(-c2ccc(F)cc2)cs1)N1CCc2ccccc21 returned PTK2B oligo ant 0.87, CYP2C9 inh 11, CYP2C19 act 0.9, CYP2C9 act 0.9 and CYP2C19 inh 9.
Clc1ccc(OCCN2CCN(c3ncnc4sccc34)CC2)cc1 was read as PTK2B oligo ant 1, CYP2C9 inh 56*, CYP2C19 act 0.2, CYP2C9 act 0.4 and CYP2C19 inh 84*.
Screening COc1cccc(C(=O)Nc2ncc3c(n2)CC(C)(C)CC3=O)c1 returned PTK2B oligo ant 1, CYP2C9 inh 8, CYP2C19 act 1, CYP2C9 act 0.9 and CYP2C19 inh 3.
Screening COc1cccc(C(=O)N2CCN(S(=O)(=O)Cc3ccccc3)CC2)c1OC returned PTK2B oligo ant 0.23.
`CC(=O)NC(N1CCCCC1)C(F)(F)C(F)(F)C(F)(F)C(F)F` (stereo not drawn) gave PTK2B oligo ant 0.65, CYP2C9 inh 65*, CYP2C19 act 0, CYP2C9 act 0.3 and CYP2C19 inh 99*.
`COc1ccccc1NC(=O)c1c(NC(=O)c2ccco2)sc2c1CCC2` gave PTK2B oligo ant -0.7, CYP2C9 inh 64*, CYP2C19 act 0.8, CYP2C9 act 0.4 and CYP2C19 inh 18.
`O=S(=O)(N/N=C/c1c(F)cccc1Cl)c1ccccc1` gave PTK2B oligo ant 0.85, CYP2C9 inh 21, CYP2C19 act 0.3, CYP2C9 act 0.8 and CYP2C19 inh 66*.
Cc1ccc(O)c(C(=O)c2cnc3c(c2)CN(CCC(C)C)C(=O)N3)c1 was read as PTK2B oligo ant -1.6, CYP2C9 inh 64*, CYP2C19 act 0.9, CYP2C9 act 0.4 and CYP2C19 inh 14.
For Clc1ccc(SCc2cc(-c3ccc(Cl)cc3)on2)cc1 the results were PTK2B oligo ant 0.75, CYP2C9 inh 20, CYP2C19 act 1, CYP2C9 act 0.8 and CYP2C19 inh 2.
Screening O=C(Nc1ccc(F)cc1)C(c1ccccc1)N1CCN(C(=O)c2ccco2)CC1 (stereo not drawn) returned PTK2B oligo ant -0.01, CYP2C9 inh 71*, CYP2C19 act 0.8, CYP2C9 act 0.3 and CYP2C19 inh 22.
`O=C(CSCc1cccc(Br)c1)N/N=C/c1ccc2c(c1)OCO2` gave PTK2B oligo ant 0.62, CYP2C9 inh 55*, CYP2C19 act 0.9, CYP2C9 act 0.4 and CYP2C19 inh 12.
`CC(C(=O)NCc1cccs1)N1C(=O)c2ccccc2C1=O` (stereo not drawn) gave PTK2B oligo ant -0.41, CYP2C9 inh 24, CYP2C19 act 0.8, CYP2C9 act 0.8 and CYP2C19 inh 24.
Screening C(=N\n1cnnc1)/c1cccc(Oc2ccccc2)c1 returned PTK2B oligo ant 2, CYP2C9 inh 57*, CYP2C19 act 0.2, CYP2C9 act 0.4 and CYP2C19 inh 77*.
Screening Cc1sc(NC(=O)c2ccco2)nc1-c1ccccc1 returned PTK2B oligo ant -1.7, CYP2C9 inh 81*, CYP2C19 act 0.4, CYP2C9 act 0.2 and CYP2C19 inh 55*.
For CCN1CCN(C(=O)CN2C(=O)c3cccc4cccc2c34)CC1 the results were PTK2B oligo ant 1.1.
`CC(=O)c1ccc(NC(=O)CSc2nnc(NC(=O)CN3CCOCC3)s2)cc1` gave PTK2B oligo ant -0.29, CYP2C9 inh 67*, CYP2C19 act 0.9, CYP2C9 act 0.3 and CYP2C19 inh 6.
`COCCn1c(SCC(=O)N2CCCC2)nnc1-c1ccoc1C` gave PTK2B oligo ant -0.16, CYP2C9 inh 22, CYP2C19 act 0.9, CYP2C9 act 0.8 and CYP2C19 inh 7.
For CCCn1c(N)c(N(C)C)c(=O)n(CC(=O)Nc2ccc(OC(F)(F)F)cc2)c1=O the results were PTK2B oligo ant -0.74, CYP2C9 inh 26, CYP2C19 act 0.9, CYP2C9 act 0.7 and CYP2C19 inh 13.
CC(=O)c1cc2c(cc1NC(=O)CCNC(=O)c1ccccc1Cl)OCO2 was read as PTK2B oligo ant 0, CYP2C9 inh 74*, CYP2C19 act 0.4, CYP2C9 act 0.3 and CYP2C19 inh 60*.
`CC(=O)Nc1sc2c(c1CN1CCN(c3ccc(F)cc3)CC1)CCCC2` gave PTK2B oligo ant -1.4, CYP2C9 inh 30, CYP2C19 act 0.1, CYP2C9 act 0.7 and CYP2C19 inh 86*.
Screening O=C(NCc1ccc2c(c1)OCO2)C1CCC(CNS(=O)(=O)c2ccccc2)CC1 (stereo not drawn) returned PTK2B oligo ant 0.12.
`CC(C)N1CCC2(CC1)N=C(c1ccc3c(c1)OCO3)CC(c1cc(Cl)ccc1O)N2` (stereo not drawn) gave PTK2B oligo ant -1.8, CYP2C9 inh 20, CYP2C19 act 0.9, CYP2C9 act 0.8 and CYP2C19 inh 11.
